# PMP22 txn prim: Cell-based coincidence reporter assay to measure PMP22 gene transcription in S16 Pmp22-F2sN cells - Primary screen. hit rate 2% among 43,000. AID 1508649, 2021. S16 Pmp22-F2sN Schwann cells, FLuc/NLuc coincidence luminescence, 24 h. Potency, µM (doses to about 57.5 µM), for inactives: top-dose activity change, negative = inhibition, hits mostly inhibitors; active means clear falling dose curves in both reporters; inconclusive means both reporters move, but less clearly or upward; inactive means either reporter flat; the % is the NLuc reporter signal; further: potency means the concentration at half of the fitted maximal effect; on the % scale 0 is the no-effect control and ±100 the full control effect
#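 Schwann cells carrying the coincidence reporter were exposed to library compounds for 24 h at 37C, then lysed and read for FLuc and, after quenching, NLuc luminescence on a CCD imager.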
# p53null 39C kill: qHTS Screen for Compounds that Selectively Target Cancer Cells with p53 Mutations: Cytotoxicity of p53 Null Cells at the Nonpermissive Temperature | H1299 p53-null (neo) cells, 39C, ATPlite viability, 24 h | Potency, µM (highest dose often 46.1 µM), for the others: at the highest dose activity, negative = cell killing, actives largely listed as cytotoxic | hit rate 0.97% among 55,000 | AID 904, 2007;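 further: potency means the concentration at half of the fitted maximal effect; 0% = DMSO only and -100% = full killing by 100 µM tamoxifen; nearly all actives have a fitted effect of over 50% in size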
#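 Cells seeded at 600/well, 37C overnight. Compound added (up to 46 uM), plates shifted to 39C for 24 hr. ATPlite added, luminescence read after 20 min at room temperature.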
# S16 viability: Cell viability qHTS assay in S16 Pmp22-F2sN cells; S16 Pmp22-F2sN Schwann cells viability, CellTiter-Glo, 24 h; Potency, µM (titrated, usually from 57.5 µM), without a hit: at the top dose activity change, negative = cytotoxicity, actives largely listed as cytotoxic; hit rate 0.48% among 43,000; AID 1508642, 2021; further: potency means the concentration at half of the fitted maximal effect; on the % scale 0 is the no-effect control and ±100 the full control effect; nearly all actives have a fitted effect of over 65% in size
#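 Used to flag compounds lowering reporter output through toxicity, this quantitative HTS measures ATP-based CellTiter-Glo luminescence in S16 Pmp22-F2sN Schwann cells after 24 h compound exposure at 37C.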
# SKOV3 invasion: Primary qHTS assay for Inhibitors of ovarian cancer metastasis using an organotypic tumor microenvironment (TME) model; SKOV3ip1-GFP adhesion/invasion on 3D omental model, fluorescence; Potency, µM (titrated, usually from 45.8 µM), without a hit: top-dose activity change, negative = inhibition, most hits filed as inhibitors; hit rate 0.1% among 46,000;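 further: potency means the concentration at half of the fitted maximal effect; plate controls were DMSO wells for no effect and tomatine positive control wells for full effect; nearly all actives have a fitted effect of over 65% in size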
#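 A 3D layer of primary human omental fibroblasts, mesothelial cells, fibronectin and collagen I, grown 48 hr, received SKOV3ip1-GFP cells in serum-free medium plus compounds at 0.36-46 umol/L. After 2 hr RT and 16 hr 37 C, fixed adherent GFP cells were counted; normalized to DMSO and tomatine.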
# mTORC1 inh: Acumen qHTS Assay for Inhibitors of the mTORC1 Signaling Pathway in MEF (Tsc2-/-, p53-/-) Cells: Sytravon. Tsc2-/- p53-/- MEF, phospho-rpS6 immunofluorescence/PI, 24 h. Potency, µM (titrated, usually from 38.3 µM), inactives show at the highest dose activity change, negative = inhibition, usual class: inhibitors. hit rate 0.78% among 44,000. AID 493208, 2011;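 further: potency means the concentration at half of the fitted maximal effect; plate controls were DMSO for no effect and rapamycin for full effect; nearly all actives have a fitted effect of over 50% in size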
#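 Cell-based qHTS: Tsc2-/- p53-/- MEF, 24 h cpd, 37 °C; fix/perm, anti-phospho-S6 Alexa-488 + PI; Acumen 488 nm scan; pS6/PI ratio, % positive cells; rapamycin 7.5 nM = inhibition ref; PI count = viability.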
# p53null 32C kill: qHTS Screen for Compounds that Selectively Target Cancer Cells with p53 Mutations: Cytotoxicity of p53 Null Cells at the Permissive Temperature. hit rate 0.62% among 55,000. H1299-neo p53 null cells, ATP luminescence, 24 h, 32C. AID 903, 2007. Potency, µM (doses to about 46.1 µM), for inactives: top-dose activity change, negative = cytotoxicity, usual class: cytotoxic;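 further: potency means the concentration at half of the fitted maximal effect; 0% = DMSO only and -100% = full killing by 100 µM tamoxifen; nearly all actives have a fitted effect of over 55% in size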
#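 H1299-neo (p53-null) cells, 600/well, were pre-incubated overnight at 37C, then exposed to compounds at up to 46 uM for 24 hr at 32C. Viability was measured as ATP content by luminescence, and AC50 values came from Hill fits.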
# NLuc sat counter: Biochemical NLuc saturation counterscreen for small molecule modulators of PMP22 gene expression - Nano-Glo assay; hit rate 4% among 690; shares compounds with PMP22 txn prim; Potency, µM (series often up to 57.5 µM), for the others: top-dose activity change, negative = inhibition, hits mostly inhibitors; Secreted NLuc enzyme (filtered S16 cell medium), Nano-Glo luminescence; AID 1508638, 2021; further: potency means the concentration at half of the fitted maximal effect; on the % scale 0 is the no-effect control and ±100 the full control effect
# NLuc Km ctr: Biochemical coelenterazine-based NLuc counterscreen for small molecule modulators of PMP22 gene expression - Km assay | Potency, µM (top dose mostly 57.5 µM), for inactives: at the top dose activity change, negative = inhibition, actives largely listed as inhibitors | secreted NLuc enzyme, coelenterazine luminescence, Km conditions | hit rate 5% among 690 | shares compounds with PMP22 txn prim; further: potency means the concentration at half of the fitted maximal effect; on the % scale 0 is the no-effect control and ±100 the full control effect
# FLuc counter: Biochemical FLuc counterscreen for small molecule modulators of PMP22 gene expression; purified P. pyralis FLuc, luminescence, 10 min; AID 1508640, 2021; shares compounds with PMP22 txn prim; Potency, µM (doses to about 57.5 µM), for inactives: top-dose activity, negative = inhibition, actives largely listed as inhibitors; 690 tested, under 10 active; further: % of control where 0% means no effect
# Target sequence (P08659 whole entry, looked up): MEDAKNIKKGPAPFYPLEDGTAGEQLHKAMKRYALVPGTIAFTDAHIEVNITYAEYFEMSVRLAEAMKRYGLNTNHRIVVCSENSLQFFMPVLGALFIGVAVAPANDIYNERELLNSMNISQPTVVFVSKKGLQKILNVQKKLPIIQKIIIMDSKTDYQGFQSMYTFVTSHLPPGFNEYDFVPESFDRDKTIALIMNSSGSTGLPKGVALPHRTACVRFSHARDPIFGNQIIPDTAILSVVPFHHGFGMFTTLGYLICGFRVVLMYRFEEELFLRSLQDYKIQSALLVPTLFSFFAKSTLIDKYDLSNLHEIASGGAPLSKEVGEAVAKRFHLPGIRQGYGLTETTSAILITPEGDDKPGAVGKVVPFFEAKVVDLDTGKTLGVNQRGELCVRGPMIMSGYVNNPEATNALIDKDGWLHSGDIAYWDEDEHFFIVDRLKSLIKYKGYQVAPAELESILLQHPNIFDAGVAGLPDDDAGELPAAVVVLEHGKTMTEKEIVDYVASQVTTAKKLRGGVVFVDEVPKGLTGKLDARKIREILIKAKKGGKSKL
# S16 F2sN tox cnf: Cell viability qHTS assay in S16 Pmp22-F2sN cells - Confirmatory screen; S16 Schwann cells viability, CellTiter-Glo ATP luminescence, 24 h; Potency, µM (doses to about 57.5 µM), for the others: top-dose activity change, negative = viability loss, most hits filed as cytotoxic; shares compounds with PMP22 txn prim; hit rate 7% among 690; further: potency means the concentration at half of the fitted maximal effect; on the % scale 0 is the no-effect control and ±100 the full control effect
# PMP22 txn conf: Cell-based coincidence reporter assay to measure PMP22 gene transcription in S16 Pmp22-F2sN cells - Confirmatory screen. shares compounds with PMP22 txn prim. S16 Schwann cells Pmp22-F2sN, dual luciferase, 24 h. Potency, µM (highest dose often 57.5 µM), for the others: at the top dose activity change, negative = inhibition, hits mostly inhibitors. hit rate 22% among 690; active means clear falling dose curves in both reporters; inconclusive means both reporters move, but less clearly or upward; inactive means either reporter flat; the % is the FLuc reporter signal; further: potency means the concentration at half of the fitted maximal effect
# PMP22 HiBiT cnf: Cell-based HiBiT reporter assay to measure PMP22 protein expression in S16 Pmp22-HiBiT cells - Confirmatory screen; shares compounds with PMP22 txn prim; S16 Schwann cells Pmp22-HiBiT, luminescence, 48 h; Potency, µM (series often up to 27.9 µM), inactives show at the top dose activity change, negative = inhibition, most hits filed as inhibitors; 95 tested, under 10 active
# Target sequence (P25094 whole entry, looked up): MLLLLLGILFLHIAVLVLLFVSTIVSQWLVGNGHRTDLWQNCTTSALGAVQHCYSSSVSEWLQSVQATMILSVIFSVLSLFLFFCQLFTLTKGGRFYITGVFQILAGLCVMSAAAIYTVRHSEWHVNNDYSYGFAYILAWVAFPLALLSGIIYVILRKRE
# Numbers without * were called inactive; i = inactive; ? = inconclusive; nt = no result shown; [ ] = remark or other dose. Sampled rows, rich in hits. Any-hit rate of the full collection: about 3%. Unless noted, the call rests on the fitted dose curve; in most records, active means well fitted curve in the direction sought with a large enough effect; inconclusive means small, poorly fitted or top-dose-only effect, or another doubt; inactive means no such curve, though single readings can be large; an effect the other way counts as inactive or inconclusive.
SMILES,PMP22 txn prim,p53null 39C kill,S16 viability,SKOV3 invasion,mTORC1 inh,p53null 32C kill,NLuc sat counter,NLuc Km ctr,FLuc counter,S16 F2sN tox cnf,PMP22 txn conf,others
C[C@@]1(C(=O)Nc2ccc(F)nc2)CCCN1c1nc(Nc2cc(C3CC3)[nH]n2)c2cccn2n1,nt,nt,nt,-26%,nt,nt,nt,nt,nt,nt,nt,
Cc1c(C(=O)OC2CCCCC2)[nH]c2c1C(=O)CC(c1ccc(F)cc1)C2 (centres undefined),?,4%,3%,11%,-3%,-4%[9.22 µM],nt,nt,nt,nt,nt,
Cc1cccc(-c2[nH]c(C(C)(C)C)nc2-c2ccc3nccnc3c2)n1,nt,nt,nt,2%,nt,nt,nt,nt,nt,nt,nt,
Cc1cc(=O)[nH]c2nnc(SCC(=O)Nc3cc(C(F)(F)F)ccc3Cl)n12,?,?,-12%,i,0%,-15%,nt,nt,nt,nt,nt,
COc1ccc(NC(=O)CSc2nc(-c3ccco3)cc(C(F)(F)F)n2)cc1,?,-24%,1%,-3%,-20%,14%,-2%,7%,4%,10%,23%,
C=CCn1c(=O)c2cnc(Nc3ccc(N4CCN(C)CC4)cc3)nc2n1-c1cccc(C(C)(C)O)n1,nt,nt,nt,5%,nt,nt,nt,nt,nt,nt,nt,
CC(C)c1cc(-c2n[nH]c(=O)n2-c2ccc3c(ccn3C)c2)c(O)cc1O,nt,nt,nt,6%,nt,nt,nt,nt,nt,nt,nt,
COc1ccc(OC)c(CCNC(=O)c2c(C)oc3ncn(CC(C)C)c(=O)c23)c1,?,-35%,13%,9%,4%,8%,nt,nt,nt,nt,nt,
COc1ccc(-c2cc3nc(C)c(CCC(=O)N4CCN(c5cc(C)ccc5C)CC4)c(C)n3n2)c(OC)c1,14µM*,-15%,21%,10%,-5%,0%,?,0%,-5%,-7%,-39%,
Cc1ccc(-n2c(=O)c3ccc(C(=O)NCc4ccccc4Cl)cc3n(CC(=O)Nc3ccc(C)cc3C)c2=O)cc1,15µM*,-5%,11%,i,-8%,1%,-6%,4%,6%,?,8.5µM*,
CC1CCC(Nc2ncnc3onc(-c4ccc(Cl)cc4)c23)CC1 (centres undefined),-10%,-16%,-1%,-3%,-6%,1%,nt,nt,nt,nt,nt,
COC(=O)c1ccc(NC(=O)CSc2nnc3c4ccccc4n(C(C)C)c3n2)cc1,-24%,4%,6%,i,-1%,0%,nt,nt,nt,nt,nt,
Cc1ccc(NC(=O)CSc2nc3n[nH]c(C)c3c(=N)n2-c2ccccc2C)cc1C,17µM*,13%,-2%,-7%,-4%,-7%,?,?,8%,-10%,-39%,
COc1ccc(C(C)=O)cc1CSc1nc(Nc2ccc(F)c(F)c2)c2ccccc2n1,18µM*,-4%,-17%,0%,-1%,11%,?,?,-1%,0%,?,
Cc1nnc(N2CCC(C(=O)N3CCCCC3)CC2)c2nn(-c3ccc(Cl)cc3)c(C)c12,19µM*,-5%,?,2%,-2%,27%,-6%,5%,-2%,-9%,?,
COc1cc2ncn(-c3cc(OCc4ccccc4S(C)(=O)=O)c(C#N)s3)c2cc1OC,nt,nt,nt,0%,nt,nt,nt,nt,nt,nt,nt,
COc1cc2c(Oc3ccc4[nH]c(C)cc4c3F)ncnc2cc1OCCCN1CCCC1,nt,nt,nt,8%,nt,nt,nt,nt,nt,nt,nt,
O=C(Nc1ccc2oc(-c3ccc4ccccc4c3)nc2c1)c1cc(Cl)ccc1Cl,0%,1%,0%,i,5%,2%,nt,nt,nt,nt,nt,
Cc1cccc(CCNc2ncnc3onc(-c4ccc(Cl)cc4)c23)c1,19µM*,16%,-19%,i,1%,16%,-1%,-1%,-6%,?,?,
COc1cc(CNC(=O)CCCCC=CC(C)C)ccc1O,nt,nt,nt,-17%,nt,nt,nt,nt,nt,nt,nt,
Cc1ccc(-n2c3c(cc(C(=O)Nc4ccccc4C(N)=O)c2=O)C(=O)CC(C)(C)C3)cc1,3.4µM*,-6%,0%,1%,2%,2%,?,-4%,5%,-14%,-32%,
